Screening data as filed in PubChem BioAssay.
IDE cell activ: boosts human insulin-degrading enzyme activity in HEK cells. P14735. FAbeta-B cleavage, fluorescence polarization; 0% vehicle, 100% cell-free pure enzyme wells. activation, % at 5.96 µM. 0.073% of 340,000 active. AID 493087;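 active means activation above the mean of all tested compounds plus 3 SD, set per screening campaign, cut at about 17% in these data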
Target sequence (P14735 whole entry, looked up): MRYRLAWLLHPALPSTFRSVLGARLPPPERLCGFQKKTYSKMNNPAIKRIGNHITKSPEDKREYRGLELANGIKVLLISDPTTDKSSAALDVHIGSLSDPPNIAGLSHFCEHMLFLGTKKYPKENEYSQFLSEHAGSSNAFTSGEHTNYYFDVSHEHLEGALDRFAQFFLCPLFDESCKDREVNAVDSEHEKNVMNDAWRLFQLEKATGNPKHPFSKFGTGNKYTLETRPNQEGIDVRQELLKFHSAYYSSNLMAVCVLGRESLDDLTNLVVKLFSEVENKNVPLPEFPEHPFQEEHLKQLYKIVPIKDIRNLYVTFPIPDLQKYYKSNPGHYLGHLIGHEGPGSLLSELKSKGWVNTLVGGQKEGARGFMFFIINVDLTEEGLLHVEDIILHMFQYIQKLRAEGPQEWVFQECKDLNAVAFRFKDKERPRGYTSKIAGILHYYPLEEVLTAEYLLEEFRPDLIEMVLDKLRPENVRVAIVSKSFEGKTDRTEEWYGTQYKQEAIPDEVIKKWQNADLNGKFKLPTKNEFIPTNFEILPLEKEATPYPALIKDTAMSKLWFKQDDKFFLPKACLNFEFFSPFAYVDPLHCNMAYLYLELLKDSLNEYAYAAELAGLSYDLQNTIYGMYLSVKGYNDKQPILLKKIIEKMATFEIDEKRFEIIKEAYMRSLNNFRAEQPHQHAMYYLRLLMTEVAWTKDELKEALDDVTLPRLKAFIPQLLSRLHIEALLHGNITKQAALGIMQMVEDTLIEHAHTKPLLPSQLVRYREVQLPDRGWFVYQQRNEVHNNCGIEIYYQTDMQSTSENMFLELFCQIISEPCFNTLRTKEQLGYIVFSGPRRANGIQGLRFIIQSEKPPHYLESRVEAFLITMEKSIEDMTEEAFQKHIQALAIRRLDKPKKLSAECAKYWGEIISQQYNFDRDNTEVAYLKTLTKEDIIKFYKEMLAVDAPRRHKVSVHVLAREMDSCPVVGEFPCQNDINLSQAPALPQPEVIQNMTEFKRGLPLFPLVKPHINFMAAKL
cardiac RTF act: increases calcium sensitivity of human cardiac regulated thin filaments | P19429+P45379 | IANBD-labeled TnC RTF fluorescence at EC20 calcium; 0% EC20 calcium, 100% full calcium | activation, % at 7.2 µM | 0.24% of 340,000 active | AID 493008;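 active means activation above the mean over all tested compounds plus 3 SD, cut at about 30% in these data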;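 further: rise in fluorescence read as greater calcium sensitivity of cardiac thin filaments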
Cardiac RTF inh: cardiac RTF calcium desensitization | inhibition, % at 7.15 µM | AID 493244 | 0.12% of 340,000 active | P19429+P45379 | IANBD-labeled cardiac RTF, Ca2+ fluorescence;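 active means inhibition above the mean inhibition of all tested compounds plus 3 SD, cut at about 17% in these data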;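 further: assay run at fixed EC70 calcium of 1.6 mM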
TPT1 inhibitor: blocks Candida albicans tRNA 2'-phosphotransferase. AID 1962. inhibition, % at 5 µM. recombinant caTPT1, FP RNA substrate dephosphorylation. 0.81% of 300,000 active;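 active means inhibition above the mean of all tested compounds plus 3 SD, set per screening campaign, cut at about 24% in these data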;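 further: plate controls were DMSO alone for no effect and ferristatin control at 100 nM for full effect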
CRFBP-R2 agonist: CRF-BP/CRF-R2 complex agonism; AID 588473; HEK293 CRF-R2/CRF-BP, calcium dye fluorescence (FLIPR); percent of saturating CRF peptide response; activation, % at 13.2 µM; 0.46% of 350,000 active;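 active means activation of at least 50%, plus an integration ratio under a set limit after plate pattern correction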;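 further: plate controls were neutral control wells without compound for no effect and CRF at EC100 for full effect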
IDE cell inh: cellular human IDE inhibition; P14735; HEK cells, FAbetaB cleavage, fluorescence polarization; inhibition, % at 5.59 µM; 0.41% of 320,000 active; AID 434962;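 active means percent inhibition above the average of all tested compounds plus 3 SD, set per screening campaign, cut at about 16% in these data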;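 further: IDE supplied by intact live HEK cells; FP after avidin binding of uncleaved biotin substrate so inhibition keeps polarization high; 0% = DMSO wells and 100% = 60 µM reference IDE inhibitor Ii1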
The depositor's hits bear a star; i = inactive; . = no result shown; ! = repeats disagree. Hits are enriched below; roughly 1.5% of the tested compounds scored in any of these assays.

SMILES	IDE cell activ	cardiac RTF act	Cardiac RTF inh	TPT1 inhibitor	CRFBP-R2 agonist	IDE cell inh
Cc1cc(Cl)ccc1OC(C)C(=O)O (centres undefined)	7.8	4.8	20.1*	0.6	-0.7	-1.6
COC(=O)C1=C(c2ccc(C(C)=O)cc2)C[C@@H]2CC[C@H]1N2C(=O)NCc1ccc(C(F)(F)F)cc1	8.7	0.9	-4.3	.	67.6*	2.1
CN1C[C@H](CO)C=C2c3cccc4[nH]cc(c34)C[C@H]21	1.1	17.9	-24.1	-19.9	18.4	0.5
C[C@@H]1CN([C@H](C)CO)C(=O)CCCn2cc(nn2)CO[C@H]1CN(C)C(=O)Oc1ccc2ccccc2c1	.	.	.	.	-0.8	.
CCC1(Oc2ccccc2)C(=O)NC(=O)NC1=O	2.5	-0.6	-2.5	.	-0.6	.
CC(C)n1c(O)c(C2c3cc(Cl)ccc3Oc3[nH]c(=O)n(C(C)C)c(=O)c32)c(=O)[nH]c1=O (centres undefined)	-23.1	-1.6	-1.8	.	2.0	.
O=C(O)c1cccc2c1NC(C(=O)O)C1CC(Sc3ccccc3[N+](=O)[O-])C(Cl)C21 (centres undefined)	2.2	-37.3	55.5*	4.3	0.6	4.3
COC(=O)C(O)(c1ccc(NC(=S)NC(=O)c2ccc(Cl)cc2Cl)c(C)c1)C(F)(F)F (centres undefined)	6.0	-0.5	6.2	0.2	30.6	0.5
Cc1cc(C)c(NC2=NCCS2)cc1C	.	.	.	.	4.1	.
c1ccc(CN2Cc3ccccc3-n3nncc3C2)nc1	.	.	.	.	4.2	.
COC1C(C)OC(OC2CC(C)(O)Cc3cc4c(c(O)c32)C(=O)c2c(O)cc3c(c2C4=O)OC2OC3(C)C(O)C(N(C)C)C2O)C(OC)C1(C)OC (centres undefined)	0.0	677.6*	i	.	198.1*	.
O=C(O)c1cc[c]([Hg][Cl])cc1	-61.3	2.6	-0.9	-2.1	0.7	96.2*
CCN(CC)c1ccc(N=Cc2c(O)n(Cc3ccccc3)c(=O)[nH]c2=O)cc1	-1.4	3.1	-10.2	22.7	190.0*!	1.3
CCOC(=O)C(O)(c1ccc(NC(=S)NC(=O)c2ccc(Cl)cc2Cl)c(C)c1)C(F)(F)F (centres undefined)	-2.4	-13.4	5.8	0.0	113.9*	3.5
Nc1c2c(nc3ccccc13)CCN(Cc1ccccc1)C2	6.5	17.4	-32.9	-58.7	68.8*	-2.7
C1=C(c2c[nH]c3ccccc23)CCN(Cc2ccccc2)C1	-1.9	1.5	3.0	4.9	4.0	2.4
O=[N+]([O-])c1ccc(-[n+]2c(-c3ccccc3)cc(-c3ccccc3)cc2-c2ccccc2)cc1	1.2	0.8	2.7	-4.1	69.3*	2.4
COC(=O)C(O)(c1ccc(NC(=S)NC(=O)c2ccc(Cl)cc2Cl)cc1)C(F)(F)F (centres undefined)	0.3	2.8	-2.3	-0.3	36.6	-7.3
Cc1cc(Cl)ccc1OCC(=O)O	3.4	-2.9	13.1	-0.8	-0.3	2.8
CC(C)(C)c1cc([N+](=O)[O-])cc(C(C)(C)C)c1O	.	.	.	1.4	68.0*	2.6
CCOC(=O)C(O)(c1ccc(NC(=S)NC(=O)c2ccc(Cl)cc2Cl)cc1)C(F)(F)F (centres undefined)	2.6	-1.2	-13.0	0.1	147.8*	-2.5
CC1=NCCc2c1[nH]c1cc(O)ccc21	65.7*	333.6*	-431.7	-102.3	220.4*	-28.4
CCC1(C)OC(c2ccccc2)=C/C(=C/C=C2C(=O)NC(=O)NC2=O)O1 (centres undefined)	-82.6	123.3*	-162.9	.	37.7	.
Cc1cc(OCC(=O)NCc2cccnc2)c2c3c(c(=O)oc2c1)CCCC3	-7.2	-5.2	-6.4	-0.3	0.6	7.4
CN1Cc2c(c(C#N)c(N)n(C)c2=S)CC1(C)C	5.6	50.1*	-75.7	-23.7	10.4	-7.5
SMILES	IDE cell activ	cardiac RTF act	Cardiac RTF inh	TPT1 inhibitor	CRFBP-R2 agonist	IDE cell inh
N#Cc1ccc(NC(=O)CN2CCN(C(=O)c3cccs3)CC2)cc1Cl	-5.1	-8.5	-16.4	.	0.4	.
CC1=C[C@@H]2c3cccc4[nH]cc(c34)C[C@H]2N(C)C1	-0.8	35.8*	-39.9	-51.4	8.0	3.9
O=C(c1cccc2ccccc12)C1CCCN(C2CCC2)C1 (centres undefined)	-2.6	4.9	-6.9	-5.6	-3.3	-4.0
O=c1[nH]c(O)c(/C=C2\C=Nc3ccc(OCc4ccccc4)cc32)c(=O)[nH]1	9.2	47.6*	-64.1	-31.3	38.3	-3.2
Cc1cc(C)n(-c2ccc(NN=C(C#N)C#N)cc2)n1	9.4	-4.3	-5.3	-3.0	52.9*	5.7
O=C1NC(=O)N(c2ccccc2F)C(=O)/C1=C/c1ccc(Sc2nc3ccccc3[nH]2)o1	-43.7	-6.2	-9.6	0.7	24.1	34.0*
CCOCCCn1c(N)c(C(=O)Nc2sc3c(c2C(=O)OC)CCCC3)c2nc3ccccc3nc21	-8.6	52.2*	-35.0	3.6	4.0	4.8
CC(=O)c1ccc2c(c1)C1C(Cl)C(Sc3ccccc3[N+](=O)[O-])CC1C(C(=O)O)N2 (centres undefined)	-4.1	-18.2	15.8	-2.7	-2.9	7.4
O=C1NC(=O)N(c2ccccc2)C(=O)/C1=C/c1ccc(Sc2ccccc2)o1	-10.0	2.2	-1.4	0.6	16.3	2.6
CCn1c(O)c(/C=N/N2CCOCC2)c(=O)n(CC)c1=S	4.2	9.8	0.0	23.5	-1.4	-0.2
COC(=O)C1=C(c2ccccc2)C[C@@H]2CC[C@H]1N2C(=O)NCc1ccc(C(F)(F)F)cc1	0.5	12.5	4.5	-2.7	1.0	-2.1
N#CC(C#N)=NNc1ccc(-n2ccc(C(F)(F)F)n2)cc1	1.1	0.7	-5.5	3.6	52.7*	1.1
O=C1C(Cl)=CC(=Nc2ccc(O)cc2)C=C1Cl	2.5	-0.2	-2.0	.	-0.1	-5.4
C=CC1CN2CCC1CC2C(O)c1ccnc2ccccc12 (centres undefined)	-1.4	-2.0	2.0	.	2.7	.
COc1ccc(OC)c(-n2c(O)c(C=NCCN3CCNCC3)c(=O)[nH]c2=S)c1	4.4	17.3	-6.2	-1.4	-0.7	-2.6
CCOc1cc2c(cc1OCC)-n1cccc1C(c1cccc(OCC)c1O)NC2 (centres undefined)	2.9	-4.8	-1.0	-0.9	1.5	2.7
CCn1c(O)c(C=Nc2ccc(N3CCOCC3)c(Br)c2)c(=O)n(CC)c1=S	2.0	-2.0	-5.2	3.6	99.5*	0.3
NC(=O)c1cc([N+](=O)[O-])cc([N+](=O)[O-])c1	-1.5	-4.4	0.4	.	0.1	.
CP(C)(=O)CCC(=O)O	-0.4	0.6	-7.6	3.7	-1.9	5.9
Cc1ccc(C(C)C)c(OCC#CCN2CCCC2)c1	-0.3	-0.7	5.3	-0.7	-2.2	0.4
Cc1ccccc1CN1Cc2cnnn2-c2ccccc2C1C#N (centres undefined)	-13.0	1.6	-0.5	.	0.2	.
CCCCC1(CCCC)C(=O)NC(=Nc2cccc(C)c2)NC1=O	-1.1	-2.3	-5.0	-4.9	88.6*	3.2
